Source: PubChem BioAssay
Pf growth 96h: P. falciparum growth inhibition at 96 hour, primary screen for plastid delayed-death inhibitors | AID 504834 | Potency, µM (highest dose often 28.7 µM), for the others: at the highest dose activity change, negative = inhibition, usual class: inhibitors | P. falciparum luciferase reporter growth, 96 h | hit rate 6.9% among 320,000; further: potency means the concentration at half of the fitted maximal effect; on the % scale 0 is the no-effect control and ±100 the full control effect
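P. falciparum expressing integrated firefly luciferase grown in erythrocytes (2% hematocrit, 0.05% parasitemia final) with compounds for 96 hours at 37 C, 5% CO2. Growth inhibition read as loss of luminescence after adding luciferase detection reagent.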
Shiga inhibitor: Shiga toxin inhibition. hit rate 9.2% among 290,000. inhibition, % at 38.7 µM. AID 2315. Vero cells, Shiga toxin protein synthesis inhibition reporter; in the data active means inhibition mostly above about 28%, no sharp cut-off; inactive means mostly below about 43%; further: 0% is about no effect
CHX counter: affects cycloheximide protein synthesis inhibition readout, counter-screen | cell reporter, cycloheximide protein synthesis inhibition counterscreen | max response, % | hit rate 12% among 300,000 | AID 2314; in the data active means max response mostly above about 13%, no sharp cut-off; inactive means mostly below about 14%; further: read at 38.3 µM for the half of the compounds with a filed dose; 0% is about no effect
Pf growth 48h: inhibits P. falciparum growth in the first generation, 48 h | P. falciparum luciferase growth in erythrocytes, 48 h | Potency, µM (highest dose often 28.7 µM), without a hit: at the highest dose activity change, negative = inhibition, most hits filed as inhibitors | hit rate 5.9% among 310,000 | AID 504832; further: potency means the concentration at half of the fitted maximal effect; on the % scale 0 is the no-effect control and ±100 the full control effect
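Firefly luciferase activity from engineered P. falciparum reports growth; inhibitors lower the luminescent signal. Cultures contained 2% hematocrit erythrocytes at 0.1% final parasitemia.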
HCMV antiviral: inhibitors of human cytomegalovirus; hit rate 4.5% among 410,000; HFF cells, HCMV-luciferase reporter, 72 h; active compounds read low; activity change, negative = inhibition, % at 57.5 µM; AID 1259415; in the data active means activity change below about -60%; inconclusive means no clear call, values can overlap the other calls; inactive means above about -39%; further: on the % scale 0 is the no-effect control and ±100 the full control effect
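HFF cells seeded 16 h at 37C, treated with compounds, infected with luciferase-reporter HCMV at MOI 1 PFU/cell; luciferase read at 72 h post infection, normalized to buffer-only and Salinomycin controls.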
Active calls of the source: *; i = inactive; ? = inconclusive; . = no result given; + = active, no number; ! = not active in a repeat; [ ] = dose if it differs, or a comment. Sampled rows, rich in hits. Any-hit rate of the full collection: about 20%. Unless noted, the call rests on the fitted dose curve; in most records, active means well fitted inhibition curve with a large enough effect; inconclusive means small, poorly fitted or top-dose-only effect, or another doubt; inactive means no such curve, though single readings can be large or run the other way.

SMILES	Pf growth 96h	Shiga inhibitor	CHX counter	Pf growth 48h	HCMV antiviral
CCCNc1c(NC(=O)c2ccc3c(c2)OCO3)c(=O)oc2ccccc12	74.8%	-13.4	-8.4	10.1%	-14.0
COc1ccc(NC(=O)C(NC(=O)Cc2cccs2)c2ccccc2)cc1 (centres undefined)	20.7%	8.1	-3.6	16.3%	-67.7*
O=S(=O)(N/N=C\c1ccccc1O)c1ccc(Cl)cc1	?	51.1	26.6*	1.5%	-8.3
CNc1c2c(nn1C)CCCC2	6.01µM*!	16.6	-5.0	27.7%	27.6
CC(=O)Nc1ccc(/C(C)=N/NC(=O)c2ccc(F)cc2)cc1	-15.6%	+	23.8*	1.6%	-17.0
Cn1c(=O)[nH]c(=O)c2c1nc(N1CCOCC1)n2CC(O)COc1ccc2ccccc2c1 (centres undefined)	6.57µM*	-9.2	-1.4	-9.7%	-5.8
Cc1cc(C)n2nc(SCC(=O)c3ccccc3)nc2n1	34.9%	33.3	14.4*	19.0%	92.2
COc1ccc(-n2ncc3c2CC(C)(C)CC3NC(=O)C2CCN(C(C)=O)CC2)cc1 (centres undefined)	12.2%	22.9*	19.3*	-4.8%	-23.5
C/C(=N/NC(=O)Nc1ccccc1)c1ccc(C)cc1	16.9%	28.7*	-3.5	6.8%	-22.1
O=C(COc1ccccc1[N+](=O)[O-])Nc1ccc2c(c1)OCO2	?	66.4*	31.4*	123.2%	211.3
CCOC(=O)c1c(NC(=O)CSc2cn(CCNC(=O)c3c(F)cccc3F)c3ccccc23)sc2c1CCCC2	.	.	.	.	-4.9
COc1ccc(Cn2c(C(=O)O)c(CNCc3ccc(SC)cc3)c3ccc(OC)cc32)cc1	.	.	.	.	-91.1*
O=C(Nc1cccc(S(=O)(=O)Nc2ccc(Cl)cc2)c1)c1cc2c(s1)CCCC2	?	-13.2	6.6	30.9%	-74.8*
CCOn1c(=O)c(-c2ccc(C)cc2)[n+]([O-])c2ccccc21	35.2%	-9.9	-2.3	8.1%[0.00184 µM]	-60.3*
S=C(NCc1ccccc1)Nc1cccc2ccccc12	?	30.2	12.7	?	?
C=CCN=C1CCCc2c1[nH]c1ccc(C)cc21	12.3%	50.1*	30.1*	44.6%	20.1
CCC1(C(=O)OC)CCc2c(cc(OC)c3ccccc23)C1=O (centres undefined)	?	-2.3	-3.4	-14.8%	-31.5
CCCc1nc2sc3c(N4CCC(C)CC4)ncnc3c2c2c1CCCC2	.	.	.	.	7.0
O=C(CN1CCC(n2nnc3cc(F)ccc32)CC1)NC1CC1	3.1%	-10.1	-3.5	27.2%	44.0
Cc1ccc(NC(=O)Nc2ccc3c(c2)nc(C)n3C)cc1C	?	107.8*	44.8*	127.5%	.
CCOc1ccc(NC(=S)N2CCC(NC(=O)C3CCCCC3)CC2)cc1	-3.3%	-9.9	4.1	29.8%	-39.7
CCCN(CCC)S(=O)(=O)c1ccc(C(=O)Nc2cccc(-c3nc4ccccc4[nH]3)c2)cc1	.	.	.	.	-88.2*
COc1ccc(C(=O)Nc2nnc(CCS(=O)(=O)c3ccc(C)cc3)s2)cc1	73.9%	41.8	7.2	21.6%	-18.6
COc1ccc(Cn2c(C(=O)O)c(CNCCc3cc(OC)ccc3OC)c3ccc(C)cc32)cc1	.	.	.	.	-104.8*
CCCCOC(=O)c1ccc(NC(=O)COC(=O)C2CC2C)cc1 (centres undefined)	.	.	.	.	21.3
SMILES	Pf growth 96h	Shiga inhibitor	CHX counter	Pf growth 48h	HCMV antiviral
CC(=O)O[C@@H]1[C@@H](O)CN[C@@H]1Cc1ccccc1	.	-29.2	-13.4	.	.
c1ccc2c(-c3cc(NCc4ccncc4)n4nccc4n3)cccc2c1	.	.	.	.	12.6
Cc1nc2nc(NC(=O)CC(C)C)[nH]n2c(=O)c1Cc1ccccc1	.	.	.	.	1.2
COc1cccc(NC(=O)CN(C)S(=O)(=O)c2cccs2)c1	.	.	.	.	59.3
N#CCC(=O)Nc1ccc(C(=O)OCC(=O)Nc2ccc3ccccc3c2)cc1	-13.7%	.	.	13.1µM*	32.9
Cc1ccccc1CC(=O)Nc1ccc2c(C)cc(=O)oc2c1	?	11.5	-2.7	44.9%	-20.6
Cc1nc2ccccc2n1S(=O)(=O)c1ccc(F)cc1	82.2%	-6.0	-1.8	?	0.0
Cc1noc(C)c1C(=O)N1CCC2(CC1)Oc1ccc(F)cc1C(=O)C21CC(c2ccc(Cl)cc2)=NO1 (centres undefined)	?	-7.5	-4.3	11.7µM*	24.5
O=C(O)c1ccccc1NC(=O)C1CCN(S(=O)(=O)c2ccc3c(c2)OCCO3)CC1	.	.	.	.	-30.1
COc1ccccc1N1CCN(C(=O)c2sc3nc(C)nc(N4CCN(c5ccccn5)CC4)c3c2C)CC1	33.0%	-16.5	-4.3	?	16.4
